In the library only some 11% were active in any assay of this set; here they are far more common.
ALDH1A1 block: inhibitors of human aldehyde dehydrogenase 1A1; P00352; Purified ALDH1A1, NADH fluorescence, propionaldehyde substrate; Potency, µM (doses to about 75.3 µM), for inactives: top-dose activity, negative = inhibition, most hits filed as inhibitors; actives 7.3% (n = 220,000);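 note: potency is the fitted concentration of half-maximal effect; plate controls were no enzyme wells and a reference inhibitor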
Target sequence (P00352 whole entry, looked up): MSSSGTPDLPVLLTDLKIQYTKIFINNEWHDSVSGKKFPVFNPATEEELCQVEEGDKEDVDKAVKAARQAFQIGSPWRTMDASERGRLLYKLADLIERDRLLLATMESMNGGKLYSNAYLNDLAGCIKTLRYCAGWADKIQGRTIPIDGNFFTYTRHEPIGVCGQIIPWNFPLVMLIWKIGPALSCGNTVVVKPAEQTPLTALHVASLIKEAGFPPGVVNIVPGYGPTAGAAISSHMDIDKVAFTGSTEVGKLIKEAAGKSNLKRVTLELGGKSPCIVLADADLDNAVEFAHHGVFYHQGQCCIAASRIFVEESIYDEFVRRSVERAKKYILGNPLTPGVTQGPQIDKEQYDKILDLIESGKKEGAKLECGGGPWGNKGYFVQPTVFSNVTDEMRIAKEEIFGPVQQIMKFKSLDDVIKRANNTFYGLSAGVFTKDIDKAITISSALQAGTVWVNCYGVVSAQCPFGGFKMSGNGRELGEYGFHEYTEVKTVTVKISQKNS
HTT ATP protect: cytoprotection in Huntington HTT-Q103 PC12 cell model. PC12 HTT-Q103 induced, cytoprotection, ATP luminescence, 40 h. Potency, µM (doses to about 56.4 µM), inactives show cytoprotection (ATP increase), most hits filed as activators. actives 0.14% (n = 230,000). AID 1471; active = well fitted curve in the direction sought with a large enough effect; inconclusive = small, poorly fitted or top-dose-only effect, or another doubt; inactive = no such curve, though single readings can be large; an effect the other way counts as inactive or inconclusive; note: potency is the fitted concentration of half-maximal effect; % of control where 0% means no effect; nearly all actives have a fitted effect of over 45% in size
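Stable PC12 Q103-GFP cells in serum-supplemented, phenol red-free DMEM; induction by tebufenozide at 100 nM final; compound dose series; cell viability quantified luminescently from ATP.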
GoLoco inh red: blocks human Gai1 binding to RGS12 GoLoco peptide, red readout; P63096; Gai1:RGS12 GoLoco peptide FP, rhodamine, 10 min; Potency, µM (series often up to 61.6 µM), for the others: at the highest dose activity, negative = inhibition, most hits filed as inhibitors; actives 0.44% (n = 230,000); AID 880; active = well fitted inhibition curve with a large enough effect, not every such curve was filed as active; inactive = no such curve, though single readings can be large or run the other way; note: potency is the fitted concentration of half-maximal effect; % is set by controls: 0 for no effect and ±100 for the full control effect; nearly all actives have a fitted effect of over 30% in size
HTT aggregate: reduces HttQ103-GFP aggregates in PC12 cells; PC12 HttQ103-GFP aggregates, Acumen cytometry, 40 h; Potency, µM (doses to about 46.1 µM), for the others: at the top dose activity change, negative = inhibition, actives largely listed as inhibitors; actives 1.1% (n = 220,000); AID 1688; active = well fitted curve in the direction sought with a large enough effect; inconclusive = small, poorly fitted or top-dose-only effect, or another doubt; inactive = no such curve, though single readings can be large; an effect the other way counts as inactive or inconclusive; note: potency is the fitted concentration of half-maximal effect; % is set by controls: 0 for no effect and ±100 for the full control effect; nearly all actives have a fitted effect of over 60% in size
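PC12 cells with ecdysone-inducible HTT exon1 Q103-GFP, induced by 100 nM tebufenozide, given compounds in a concentration series. GFP aggregates (1–25 um, 6 SD above background) counted in lysates by laser-scanning cytometry, 488 nm excitation.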
HPGD block: blocks human HPGD enzyme activity; P15428; purified HPGD, NADH fluorescence kinetic, PGE2 substrate; Potency, µM, for the others: top-dose activity change, negative = inhibition, actives largely listed as inhibitors; actives 4.3% (n = 150,000); AID 894; note: potency is the fitted concentration of half-maximal effect; % is set by controls: 0 for no effect and ±100 for the full control effect
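20 nM HPGD preincubated 15 min at room temperature with compound in 50 mM Tris-HCl pH 8, 0.01% Tween 20. Started with 1 mM NAD+ and 30 uM prostaglandin E2; NADH fluorescence (360/450 nm) read 5 times over 30-s intervals, last minus first.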
PNC inhibitor: perinucleolar compartment assembly inhibition; activity change (PNC), negative = inhibition, % at 10 µM; actives 3.1% (n = 140,000); PC3M PTB-GFP, PNC prevalence imaging, 16 h; active compounds read low; AID 2417;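 active = readout at or below -70, meaning at least 70% loss of cells showing the perinucleolar compartment, a nuclear body marking cancer cells; inconclusive = readout between -30 and a set limit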;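 note: plate controls were DMSO wells for no effect and camptothecin positive control wells for full effect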
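PC3M cells stably expressing PTB-GFP, 750–1000 cells/well, treated 16 h at 37 °C with compound (23 nl of library stock), in duplicate. After paraformaldehyde fixation and Hoechst stain, imaged at 20x; PNC prevalence scored by image analysis.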
* marks the source's active call; other numbers are inactive results; [ ] = remark or other dose. Unless noted, calls come from the whole dose curve; as a rule, active = well fitted inhibition curve with a large enough effect (not every such curve was filed as active); inconclusive = small, poorly fitted or top-dose-only effect, or another doubt; inactive = no such curve, though single readings can be large or run the other way.

For COc1ccccc1NS(=O)(=O)c1ccc(O)c(C(=O)OCC(=O)N2c3ccccc3CC2C)c1 (stereo not given) the results were ALDH1A1 block 7.94µM*, HTT ATP protect -23.6%, GoLoco inh red 11.7% and HTT aggregate 1.8%.
For COc1ccc(CNC(=O)c2cc(-c3cccc(OC)c3)on2)cc1 the results were HTT ATP protect -9.8%.
`COC(=O)c1c(C)[nH]c(C(=O)CSc2nnnn2-c2ccccc2)c1C` gave ALDH1A1 block 3.4%, HTT ATP protect 8.3%, GoLoco inh red 14.1%, HTT aggregate 9.8%, HPGD block -10.6% and PNC inhibitor -7.5.
CCNC(=O)/C(=C/c1cccc([N+](=O)[O-])c1)NC(=O)c1ccc(C)cc1 was read as ALDH1A1 block -4.5%, HTT ATP protect 11.5%, GoLoco inh red 1.4% and HTT aggregate 21.7%[9.22 µM].
Screening Cc1ccccc1CSc1nnc([C@@H]2CCCN2)o1 returned HTT ATP protect 23.2%[10 µM], GoLoco inh red 5.6% and HTT aggregate 3.6%[9.22 µM].
`CC(=O)c1cccc(NS(=O)(=O)c2cccc(C(=O)O)c2)c1` gave ALDH1A1 block -1.5% and HPGD block -8.9%.
Screening Cc1ccc(N2C(=O)CC(SCC(=O)Nc3ccc(S(N)(=O)=O)cc3)C2=O)cc1 (stereo not given) returned ALDH1A1 block 14.1µM*, HTT ATP protect -18.5%, GoLoco inh red -5.3% and HTT aggregate -3.2%.
Screening Cc1cnc(CNc2cc(-c3ccc(C(=O)N(C)C)cc3)ncn2)cn1 returned ALDH1A1 block inconclusive, HTT ATP protect -12.8% and GoLoco inh red 43.6%.
For COCCOC(=O)/C(C#N)=C/c1cn(Cc2ccccc2)nc1-c1cccnc1 the results were ALDH1A1 block 20µM*, HTT ATP protect -11.5%, GoLoco inh red -0.3% and HTT aggregate 10.8%[9.22 µM].
Screening N#CCCn1cc(/C=N/NC(=O)c2ccncc2)c(-c2ccccc2)n1 returned ALDH1A1 block -10.0%, HTT ATP protect 3.0%[10 µM], GoLoco inh red 11.3%, HTT aggregate 1.3%, HPGD block -15.5% and PNC inhibitor -83.5*.
`Cc1ccc2[nH]c3c(c2c1)CN(C(=O)CN1CCN(c2cccc(C)c2C)CC1)CC3` gave ALDH1A1 block 4.47µM*, HTT ATP protect -5.1%[0.074 µM], GoLoco inh red 5.7%, HTT aggregate 5.7%, HPGD block inconclusive and PNC inhibitor inconclusive.
Screening Cc1ccc(CNc2ncc(-c3ccc4c(c3)OCO4)n2C)cc1 returned ALDH1A1 block 15.8µM*, HTT ATP protect -10.0%, GoLoco inh red 3.9%, HTT aggregate -4.2%, HPGD block -19.4% and PNC inhibitor inconclusive.
CCCN1C(=O)c2cc(C(=O)NCc3cccs3)ccc2C1O (stereo not given) was read as ALDH1A1 block inconclusive, HTT ATP protect -13.5%, GoLoco inh red -0.8%, HTT aggregate 2.8%, HPGD block -3.3% and PNC inhibitor -12.5.
For CCCc1cc(-c2n[nH]c(=S)n2CC)cs1 the results were ALDH1A1 block inconclusive, HTT ATP protect -69.6%, GoLoco inh red 10.9% and HTT aggregate -22.8%.
`CC(=O)Nc1ccc(NC(=O)C(C)OC(=O)CN(C)S(=O)(=O)c2ccc(Cl)cc2)cc1` (stereo not given) gave ALDH1A1 block 2.1%, HTT ATP protect -0.3%, GoLoco inh red 7.5%, HTT aggregate 5.8%[9.22 µM], HPGD block -2.9% and PNC inhibitor -113.4*.
Screening O=C(CSCc1c(Cl)cccc1Cl)NCC1CCCO1 (stereo not given) returned ALDH1A1 block inconclusive, HTT ATP protect -0.6%, GoLoco inh red -2.6%, HTT aggregate -16.2%, HPGD block 5.01µM* and PNC inhibitor 54.4.

Source: PubChem
